# Hits are enriched below; roughly 1.5% of the tested compounds scored in any of these assays.
# HTT cytoprotect: protects HTT-Q103 PC12 cells, measured by ATP; PC12 HTT-Q103 induced, cytoprotection, ATP luminescence, 40 h; Potency, µM (titrated, usually from 56.4 µM), inactives show cytoprotection (ATP increase), actives largely listed as activators; actives 0.14% (n = 230,000); further: % of control where 0% means no effect; nearly all actives have a fitted effect of over 45% in size
#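 PC12 cells with ecdysone-inducible HTT exon 1 Q103-GFP, induced with 100 nM tebufenozide and co-treated with library compounds in a dose series (1536-well, 1500 cells/well). Cytoprotection read as ATP content by ATPlite luminescence.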
# HttQ103 aggreg: mutant huntingtin aggregation inhibition; PC12 HttQ103-GFP aggregates, Acumen cytometry, 40 h; Potency, µM (doses to about 46.1 µM), inactives show at the highest dose activity change, negative = inhibition, hits mostly inhibitors; actives 1.1% (n = 220,000); AID 1688; further: on the % scale 0 is the no-effect control and ±100 the full control effect; nearly all actives have a fitted effect of over 60% in size
#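 PC12 cells stably carrying ecdysone-inducible HTT exon 1 Q103–GFP were induced with tebufenozide (100 nM final) and treated with library compounds in titration. GFP aggregates in lysates were counted by laser scanning cytometry.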
# Lamin A splicing: changes lamin A minigene splicing in HeLa cells. HeLa LMNA splicing GFP/RFP minigene ratio, 48 h. Potency, µM (series often up to 46.1 µM), inactives show at the highest dose ratio change, negative = inhibition, actives largely listed as inhibitors. actives 0.01% (n = 200,000). AID 1487; active means well fitted inhibition curve with a large enough effect in the signal ratio, with a control signal flat, not every such curve was filed as active; inconclusive means small, poorly fitted or top-dose-only effect, or effect the other way, or a change in a side signal; the % refers to the signal ratio; further: on the % scale 0 is the no-effect control and ±100 the full control effect
#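 Read-out is the ratio of GFP to DsRed2 object intensity, acquired by 488 nm laser-scanning cytometry on HeLa lamin A-EGFP minigene reporter cells. Compound incubation 48 hrs at 37 °C in Opti-MEM with 2% FBS; DMSO 0.5% final.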
# Epigenetic derep: epigenetic control regulation, reporter derepression | Potency, µM (series often up to 53.9 µM), for inactives: top-dose GFP activation, actives largely listed as activators | actives 0.2% (n = 280,000) | murine LDR cells, GFP reporter derepression, 30 h; further: % of control where 0% means no effect; nearly all actives have a fitted effect of over 60% in size
#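 GFP-positive cell count by laser-scanning cytometry (objects 20–120 um) after 30 h, 37 C compound exposure of murine LDR cells; reporter is CMV-GFP integrated at a silenced locus, inducible by HDAC or DNMT inhibitors.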
# NPSR antag: neuropeptide S receptor (human) antagonism, cAMP; Q6W5P4; CHO-NPSR cells, cAMP TR-FRET, antagonist mode; Potency, µM (highest dose often 38.3 µM), inactives show at the highest dose activity change, negative = inhibition, hits mostly inhibitors; actives 1% (n = 220,000); further: on the % scale 0 is the no-effect control and ±100 the full control effect; nearly all actives have a fitted effect of over 50% in size
# Target sequence (Q6W5P4 whole entry, looked up): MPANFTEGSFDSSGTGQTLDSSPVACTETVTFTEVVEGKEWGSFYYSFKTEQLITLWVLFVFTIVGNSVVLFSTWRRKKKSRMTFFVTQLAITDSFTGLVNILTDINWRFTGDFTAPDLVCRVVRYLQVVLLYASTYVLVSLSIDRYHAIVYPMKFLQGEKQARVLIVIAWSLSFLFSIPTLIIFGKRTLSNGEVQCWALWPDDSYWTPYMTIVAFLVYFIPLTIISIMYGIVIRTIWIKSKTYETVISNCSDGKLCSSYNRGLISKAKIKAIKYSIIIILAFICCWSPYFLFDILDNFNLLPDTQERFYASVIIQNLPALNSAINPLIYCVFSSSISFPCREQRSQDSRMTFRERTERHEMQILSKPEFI
# * = called active by the depositor; u = inconclusive; x = no result given; [ ] = remark or other dose. Unless noted, the call rests on the fitted dose curve; in most records, active means well fitted curve in the direction sought with a large enough effect; inconclusive means small, poorly fitted or top-dose-only effect, or another doubt; inactive means no such curve, though single readings can be large; an effect the other way counts as inactive or inconclusive. Potency means the concentration at half of the fitted maximal effect.
SMILES,HTT cytoprotect,HttQ103 aggreg,Lamin A splicing,Epigenetic derep,NPSR antag
COCCn1nc2cc(C(=O)NCc3cc(C(F)(F)F)cc(C(F)(F)F)c3)ccc2c1OC,0.708µM*,23.8%,12.1%,1.2%,-18.6%[46.1 µM]
COc1ccc(N(C(=O)CCl)C(C(=O)NCCc2ccccc2)c2cccs2)cc1Cl (configuration not stated),-39.8%[10 µM],7.3%[9.22 µM],u,-1.0%,u
CC(=O)c1ccc(N2CCN(C(=O)c3cc(S(=O)(=O)N4CCCCCC4)cn3C)CC2)cc1,x,x,5.9%[46 µM],-1.7%,x
C[n+]1c2n(c3ccccc31)N=C(c1ccc(-c3ccccc3)cc1)CS2,-51.8%[10 µM],u,-6.6%[46 µM],2.4%,46.5%
Cc1cccn2c(=O)c3cc(C(=O)NCc4ccco4)c(=N)n(CCOCCO)c3nc12,-86.2%,2.82µM*,22.2%,1.8%,-26.2%[46.1 µM]
O=C(CC(c1ccccc1)c1ccccc1)Nc1ccc(Cl)cn1,-29.6%,u,-14.7%,2.2%,10µM*
CC[n+]1c(/C=C2\Sc3ccccc3N2C)ccc2cccc(C)c21,-87.7%[10 µM],1µM*,u,u,10µM*
O=C(Nc1ccccc1N1CCCC1)c1cc2ccccc2o1,-1.7%[10 µM],u,4.5%,0.0%,u
O=C(c1cccs1)N1CCc2c([nH]c3ccccc23)C1c1ccccn1 (configuration not stated),15.4%[10 µM],12.7%[9.22 µM],x,-0.1%,u
CN1/C(=C\C(=O)COc2ccc3c(c2)OCO3)C(C)(C)c2ccccc21,-19.3%,22.4µM*,u,-2.1%,-25.7%[46.1 µM]
O=C(N/N=C/c1ccc(O)cc1)c1cccc(C(F)(F)F)c1,-5.8%[10 µM],8.9%,-8.1%,0.0%,1.5%
COC(=O)c1cc(=O)n(CCc2ccccc2)c(=Nc2ccc(F)cc2)s1,-23.3%[10 µM],-18.9%,u,-0.8%,10µM*
O=C(NNC(=S)NC1CCCCC1)c1cccs1,32.6%[10 µM],2.9%,u,1.1%,13.1%
Cc1ccc(NC(=O)c2ncn(-c3ccccc3)n2)cc1Cl,x,x,x,2.0%,x
CCN(CC)c1ccc2cc(-c3nc4ccccc4[nH]3)c(=O)oc2c1,-76.5%[10 µM],0.316µM*,u,2.82µM*,u
CCOC(=O)N1CCN(Cc2ccc(O)c3ncccc23)CC1,-30.5%[10 µM],-18.6%[9.22 µM],u,3.98µM*,7.7%
COc1ccc2cc(/C=C3\SC(=S)NC3=O)c(N3CCOCC3)nc2c1,-0.4%[10 µM],u,u,2.0%,-43.3%
COC(=O)c1sccc1S(=O)(=O)Nc1ccc(N2CCCCC2)cc1,12.7%[10 µM],20.4%[9.22 µM],x,-2.8%,-5.5%
COc1ccc(O)c(C(=O)CC(=O)c2ccc(F)cc2)c1,-57.1%[10 µM],u,10.9%,-0.3%,-19.4%[46.1 µM]
O=C(Nc1nccs1)c1cc2c(s1)CCCCC2,-69.2%[10 µM],12.6µM*,-13.9%,-0.2%,u
CC(=O)Nc1ccc(NC2=C/C(=N/S(=O)(=O)c3cccs3)c3ccccc3C2=O)cc1,x,5.62µM*,x,7.4%,7.94µM*
Cc1[nH]nc2c1/C(=N/O)CC(c1ccccc1)C2 (configuration not stated),-31.5%,12.6µM*,1.4%,-1.0%,-28.6%[46.1 µM]
Cc1cc(C)c(C(=O)Nc2ccc(Br)c(C(F)(F)F)c2)c(C)c1,x,20µM*,u,1.1%,-45.1%
CCOC(=O)c1sc2nc(CC(=O)OC)nc(N3CCN(c4ccc(OC)cc4)CC3)c2c1C,0.9%,-4.6%,u,2.1%,31.6µM*
O=[N+]([O-])c1cc(CN2CCN(c3cccc(C(F)(F)F)c3)CC2)c2cccnc2c1O,-138.2%,8.91µM*,u,1.4%,3.7%
SMILES,HTT cytoprotect,HttQ103 aggreg,Lamin A splicing,Epigenetic derep,NPSR antag
COCCn1nc2cc(C(=O)NCC34CC5CC(CC(C5)C3)C4)ccc2c1OC,2.9%,17.9%,2.0%,-4.5%,-2.9%[46.1 µM]
Nc1ccc(-c2ccc(Nc3cc(S(=O)(=O)O)c(N)c4c3C(=O)c3ccccc3C4=O)cc2)c(S(=O)(=O)O)c1,3.5%[10 µM],x,x,x,x
Cc1cc(C)n(-c2nc(C)nc(N)n2)n1,7.1%,0.794µM*,1.1%,-2.1%,-1.9%[46.1 µM]
CCCCCCc1cc2cc(C(=O)NCc3ccccc3)c(=N)oc2cc1O,8.2%[10 µM],2.4%,u,-1.0%,-1.0%[46.1 µM]
CCN1/C(=C/C=C/c2sc3ccccc3[n+]2CC)Sc2ccccc21,-97.1%,2µM*,x,x,x
C/C(=N\NC(=O)CSCc1ccc([N+](=O)[O-])cc1)c1ccccc1O,x,10µM*,u,-1.1%,-2.6%
O=C(Nc1ccc(N2CCCC2)c(Cl)c1)c1ccc([N+](=O)[O-])o1,u,-15.4%,x,0.0%,7.94µM*
Cc1cc(=O)n(Cc2cccc(Cl)c2)c2c1c(C)nn2C,x,x,u,1.5%,x
CN1CCc2c(sc(NC(=O)CSc3ccc(F)cc3)c2-c2nc3ccccc3s2)C1,x,x,u,3.16µM*,x
CC1=NOC(=O)/C1=C\c1ccc(-c2cccc(Cl)c2)o1,-93.0%,u,91.2%,0.0%,u
Cc1ccccc1NC1=C/C(=N\S(=O)(=O)c2cccs2)c2ccccc2C1=O,-111.4%,1.41µM*,u,1.1%,3.16µM*
CCCCCCc1cc2cc(C(=O)Nc3ccccc3)c(=O)oc2cc1O,-39.0%[10 µM],2.24µM*,-3.4%,1.5%,-23.3%
C[C@@]12CC[C@@H]3[C@H](CCC4=CC(=O)CC[C@]43C)[C@@H]1CC[C@@H]2C(=O)COS(=O)(=O)c1ccc(Br)cc1,-15.6%[10 µM],x,x,x,x
CCC(C(=O)NNC(=O)c1cnccn1)c1ccccc1 (configuration not stated),2.4%[10 µM],7.94µM*,u,-3.2%,15.8%
COC(=O)CS(=O)(=O)c1nnc([C@H](Cc2ccccc2)NC(=O)OC(C)(C)C)o1,7.8%[10 µM],u,u,0.0%,7.94µM*
Oc1[nH]c2ccccc2c1N=NC(=S)NCC1CCCO1 (configuration not stated),-7.4%[10 µM],-4.0%,u,0.0%,-25.9%
COc1ccc(-c2nc3scc(CCNS(=O)(=O)c4c(C)cc(C)cc4C)n3n2)cc1OC,x,x,19.9%[46 µM],2.0%,x
O=C(C#Cc1ccccc1)c1cccc([N+](=O)[O-])c1,-92.0%,12.6µM*,-3.4%,-0.7%,u
CCOc1ccc(NC(=O)CC2C(=O)N(c3ccccc3)C(=O)N2C2CCCCC2)cc1 (configuration not stated),x,x,x,-0.7%,x
CC(=O)Nc1sc2c(c1-c1nc3ccccc3s1)CCN(C(C)C)C2,-86.9%[10 µM],u,x,3.98µM*,35.7%
CC(C)n1c(-c2ccc(C(C)(C)C)cc2)n[nH]c1=S,-20.2%,8.91µM*,29.4%,-1.2%,-7.6%[46.1 µM]
CCC1=C(c2ccc(C)cc2)S(=O)(=O)N=C1N1CCC(C(=O)N2CCCCC2)CC1,x,x,6.3%[46 µM],0.0%,x
COc1cc(/C=N/NC(=Nc2ccc(C)cc2)c2nc3ccccc3s2)ccc1O,-32.1%,3.9%,-15.8%,2.6%,10µM*
COc1ccc(-c2n[nH]c3c2cnc2ccc(F)cc23)cc1,x,x,3.7%[46 µM],9.7%,x
O=C(N/N=C/c1cn(-c2ccccc2)nc1-c1ccccc1)c1ccco1,-5.9%[10 µM],8.4%,u,0.2%,u
COc1cccc(N(C(=O)CCl)C(C(=O)NCCc2ccccc2)c2cccs2)c1 (configuration not stated),-63.2%[10 µM],22.4µM*,u,-0.9%,-30.1%
CCOc1ccc(C(C)NC(=S)NC2CCCCC2)cc1 (configuration not stated),8.6%[10 µM],0.562µM*,x,4.9%,-21.8%
